Reference: PMC8384837, “Expanding the binding specificity for RNA recognition by a PUF domain”

Experiments:
Assay in all cases: yeast three-hybrid, YBZ-1, SC-Leu-His + 0.5 mM 3-AT, 4 days
Conditions in all cases: tags: N-Gal4 AD-HA kept; label: inside an RPR1-promoter hybrid RNA with tandem MS2 sites; ssRNA
PUM1 PUF domain R5-RSC = PUM1 PUF domain R5-RSC (Homo sapiens, UniProt Q14671 828-1176, C1007R;R1008S;Q1011C)
Outline: (§1)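 The interaction score is the log change in variant frequency from input to selection. Scores were computed in log2 with a pseudocount of 1 for absent variants, using Illumina sequencing of PCR-amplified repeat regions. The input came from four days on SC-Leu and the selection from four days on SC-Leu-His + 0.5 mM 3-AT. The cells were strain YBZ-1 (LexA–MS2 coat fusion, HIS3 reporter) co-expressing Pumilio-1 PUF domain libraries and matching RNA elements from a centromeric plasmid.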

PUM1 PUF domain R1-HMR = PUM1 PUF domain R1-HMR (Homo sapiens, UniProt Q14671 828-1176, S863H;R864M;Q867R)
Outline: as §1

PUM1 PUF domain R4-TNQ = PUM1 PUF domain R4-TNQ (Homo sapiens, UniProt Q14671 828-1176, N971T;H972N)
Outline: as §1

PUM1 PUF domain R8-KYT = PUM1 PUF domain R8-KYT (Homo sapiens, UniProt Q14671 828-1176, N1122K;Q1126T)
Outline: as §1

PUM1 PUF domain R8-KRN = PUM1 PUF domain R8-KRN (Homo sapiens, UniProt Q14671 828-1176, N1122K;Y1123R;Q1126N)
Outline: as §1

PUM1 PUF domain R5-PGY = PUM1 PUF domain R5-PGY (Homo sapiens, UniProt Q14671 828-1176, C1007P;R1008G;Q1011Y)
Outline: as §1

PUM1 PUF domain R5-SER = PUM1 PUF domain R5-SER (Homo sapiens, UniProt Q14671 828-1176, C1007S;R1008E;Q1011R)
Outline: as §1

PUM1 PUF domain R5-DFT = PUM1 PUF domain R5-DFT (Homo sapiens, UniProt Q14671 828-1176, C1007D;R1008F;Q1011T)
Outline: as §1

PUM1 PUF domain R5-SVS = PUM1 PUF domain R5-SVS (Homo sapiens, UniProt Q14671 828-1176, C1007S;R1008V;Q1011S)
Outline: as §1

PUM1 PUF domain R3-AKE = PUM1 PUF domain R3-AKE (Homo sapiens, UniProt Q14671 828-1176, C935A;R936K;Q939E)
Outline: as §1

GGCUAGAACUAGUGGAUCCCCCGGCGCCCGGCGGCUCGAGCCCGGGUAAGUGUUAAUAGUCUGCAUGCCGCCGGGCGCCAUGCCUGCAGGUCGACUCUAGAAAACAUG
binding signal (PUM1 PUF domain R5-RSC): 3.18 log2 enrichment (interaction score)

GGCUAGAACUAGUGGAUCCCCCGGCGCCCGGCGGCUCGAGCCCGGGUAAGUGUAAAUCGUCUGCAUGCCGCCGGGCGCCAUGCCUGCAGGUCGACUCUAGAAAACAUG
binding signal (PUM1 PUF domain R1-HMR): 3.35 log2 enrichment (interaction score)

GGCUAGAACUAGUGGAUCCCCCGGCGCCCGGCGGCUCGAGCCCGGGUAAGUGUAUAUAGUCUGCAUGCCGCCGGGCGCCAUGCCUGCAGGUCGACUCUAGAAAACAUG
binding signal (PUM1 PUF domain R4-TNQ): 4.92 log2 enrichment (interaction score)

GGCUAGAACUAGUGGAUCCCCCGGCGCCCGGCGGCUCGAGCCCGGGUAAGUGUAAAUAGUCUGCAUGCCGCCGGGCGCCAUGCCUGCAGGUCGACUCUAGAAAACAUG
binding signal (PUM1 PUF domain R8-KYT): 2.68 log2 enrichment (interaction score)
binding signal (PUM1 PUF domain R8-KRN): 2.98 log2 enrichment (interaction score)
binding signal (PUM1 PUF domain R5-PGY): 4.47 log2 enrichment (interaction score)

GGCUAGAACUAGUGGAUCCCCCGGCGCCCGGCGGCUCGAGCCCGGGUAAGUGUCAAUAGUCUGCAUGCCGCCGGGCGCCAUGCCUGCAGGUCGACUCUAGAAAACAUG
binding signal (PUM1 PUF domain R5-SER): 3.79 log2 enrichment (interaction score)
binding signal (PUM1 PUF domain R5-RSC): 3.02 log2 enrichment (interaction score)

GGCUAGAACUAGUGGAUCCCCCGGCGCCCGGCGGCUCGAGCCCGGGUAAGCGUAAAUAGUCUGCAUGCCGCCGGGCGCCAUGCCUGCAGGUCGACUCUAGAAAACAUG
binding signal (PUM1 PUF domain R8-KYT): 2.81 log2 enrichment (interaction score)

GGCUAGAACUAGUGGAUCCCCCGGCGCCCGGCGGCUCGAGCCCGGGUAAGUGUGAAUAGUCUGCAUGCCGCCGGGCGCCAUGCCUGCAGGUCGACUCUAGAAAACAUG
binding signal (PUM1 PUF domain R5-DFT): 3.29 log2 enrichment (interaction score)
binding signal (PUM1 PUF domain R5-SVS): 3.48 log2 enrichment (interaction score)

GGCUAGAACUAGUGGAUCCCCCGGCGCCCGGCGGCUCGAGCCCGGGUAAGUGUAAGUAGUCUGCAUGCCGCCGGGCGCCAUGCCUGCAGGUCGACUCUAGAAAACAUG
binding signal (PUM1 PUF domain R3-AKE): 2.98 log2 enrichment (interaction score)
